# Experimental data: PubChem BioAssay (EPA / NIEHS)
# Values joined by “and” are separate entries in the source; they are usually repeats but may differ in a detail not shown here. Identical values can stand only once. Results filed as inconclusive are left out. Where a structure was tested more than once in an assay, its records may differ in their call. Active and inactive are the calls of the source. Rule for the calls, unless noted: active = hit-call score of the fitted dose curve at least 0.9, where 1 is the maximum; inconclusive = response in the unintended direction; inactive = score below 0.9.
# What was measured:
# [1] = tested on: Sodium/Iodide Symporter (NIS), SLC5A5 (gene 6528); experiment: CPHEA_Stoker_NIS_Inhibition_RAIU: CPHEA's Radioactive Iodide Uptake (RAIU) Assay for Sodium/Iodide Symporter (NIS) Inhibition, Stoker and Laws Labs (AID 2283841)
# Outline: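 HEK293T cells stably expressing human NIS (hNIS-HEK293T-EPA) were exposed to test chemicals at 0.001–100uM (0.5% final DMSO) with 125I at a final 329pM in HBSS/10mM HEPES pH 7.4. After 2 hours at room temperature and ice-cold washes, intracellular 125I was counted as CPM and normalized to DMSO wells.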
# [2] = CEETOX_H295R_11DCORT_noMTC: CeeTox H295R High-throughput Steroidogenesis Assay for 11-Deoxycortisol (11DCORT), maximum tolerated concentration (MTC) filtered results only (AID 2283911; active = hit-call score of the fitted dose curve at least 0.9, where 1 is the maximum; inactive = score below 0.9); settings: actives raise or lower the signal
# Outline: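 H295R, OECD 456-based; 10 uM forskolin 48 h → compound (0.1% DMSO) 48 h → medium extracted, 11DCORT by LC-MS/MS. Gain/loss vs DMSO control, all concentrations kept regardless of MTT viability.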
# [3] = CEETOX_H295R_OHPREG_noMTC: CeeTox H295R High-throughput Steroidogenesis Assay for OH-Pregnenolone (OHPREG), maximum tolerated concentration (MTC) filtered results only (AID 2283912; active = hit-call score of the fitted dose curve at least 0.9, where 1 is the maximum; inactive = score below 0.9); settings: actives raise or lower the signal
# Outline: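 Steroidogenesis in H295R cells (OECD 456, modified): after 48 h forskolin priming and 48 h chemical treatment, secreted 17alpha-hydroxypregnenolone is measured by HPLC-MS/MS. Activity is fitted in both directions against DMSO; concentrations are not filtered by MTT-based MTC.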
# [4] = CEETOX_H295R_OHPROG_noMTC: CeeTox H295R High-throughput Steroidogenesis Assay for OH-Progesterone (OHPROG), maximum tolerated concentration (MTC) filtered results only (AID 2283914; active = hit-call score of the fitted dose curve at least 0.9, where 1 is the maximum; inactive = score below 0.9); settings: actives raise or lower the signal
# Outline: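 Forskolin 10 uM, 48 h prestim → test cmpd in DMSO (0.1% final), 48 h → medium MTBE extraction → LC-MS/MS quant of 17alpha-OH-progesterone. Bidirectional fit vs DMSO; no MTT-based MTC filtering.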
# [5] = CEETOX_H295R_CORTISOL_noMTC: CeeTox H295R High-throughput Steroidogenesis Assay for Cortisol, maximum tolerated concentration (MTC) filtered results only (AID 2283916; active = hit-call score of the fitted dose curve at least 0.9, where 1 is the maximum; inactive = score below 0.9); settings: actives raise or lower the signal
# Outline: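 Cortisol secretion measured by LC-MS/MS after 48 h chemical treatment (final 0.1% DMSO) of forskolin-primed (10 uM, 48 h) H295R cells; gain or loss fitted relative to DMSO, without maximum-tolerated-concentration filtering.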
# [6] = CEETOX_H295R_CORTIC_noMTC: CeeTox H295R High-throughput Steroidogenesis Assay for Corticosterone (CORTIC), maximum tolerated concentration (MTC) filtered results only (AID 2283917; active = hit-call score of the fitted dose curve at least 0.9, where 1 is the maximum; inactive = score below 0.9); settings: actives raise or lower the signal
# Outline: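 Following OECD 456 with minor changes, H295R cultures received 10 uM forskolin for 48 h, then test chemical at 0.1% DMSO for 48 h. Media steroids were extracted and measured by LC-MS/MS.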
# [7] = CEETOX_H295R_DOC_noMTC: CeeTox H295R High-throughput Steroidogenesis Assay for DOC, maximum tolerated concentration (MTC) filtered results only (AID 2283918; active = hit-call score of the fitted dose curve at least 0.9, where 1 is the maximum; inactive = score below 0.9); settings: actives raise or lower the signal
# Outline: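 11-Deoxycorticosterone secreted by human adrenal H295R cells quantified by HPLC-MS/MS after 48 h chemical exposure (0.1% DMSO), following 48 h 10 uM forskolin prestimulation. Concentrations not filtered by MTT-derived MTC; bidirectional fitting.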
# [8] = biological target: frog Thyroid hormone Receptor alpha (TRa), thra-a (gene 397942) (UniProt P15204); experiment: ATG_frTRa_XSP2: Attagene TRANS-FACTORIAL Multi-Species (XSP2) HepG2 Assay for frog Thyroid hormone Receptor alpha (TRa) (AID 2283839);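 for AC50: AC50 reflects induction of frog TRa-driven reporter mRNA above DMSO baseline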
# Sequence of frog Thyroid hormone Receptor alpha (TRa), thra-a (gene 397942) (P15204 whole entry, looked up, the tested form may be a part): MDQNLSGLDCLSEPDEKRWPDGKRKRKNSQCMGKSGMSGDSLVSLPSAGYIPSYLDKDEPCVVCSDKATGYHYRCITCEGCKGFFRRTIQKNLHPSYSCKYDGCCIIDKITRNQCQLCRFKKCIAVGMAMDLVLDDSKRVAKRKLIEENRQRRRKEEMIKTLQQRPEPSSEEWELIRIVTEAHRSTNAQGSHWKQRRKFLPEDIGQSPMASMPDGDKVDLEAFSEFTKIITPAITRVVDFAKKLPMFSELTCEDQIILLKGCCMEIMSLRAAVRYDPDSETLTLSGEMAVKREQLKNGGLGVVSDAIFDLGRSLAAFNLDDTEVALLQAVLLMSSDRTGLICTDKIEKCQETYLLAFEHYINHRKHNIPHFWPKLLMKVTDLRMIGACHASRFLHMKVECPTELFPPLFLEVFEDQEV
# Outline: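 Read-out: fluorescent reporter-transcript fragments resolved by capillary electrophoresis after RT-PCR and HpaI cut. Human HepG2 liver cells carry a transfected frog TRα-Gal4 chimera driving a UAS reporter; 24 h exposure, DMSO baseline, positive-direction fit.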
# [9] = CPHEA_Stoker_NIS_Cytotoxicity: Cytotoxicity Assessment for CPHEA's Radioactive Iodide Uptake (RAIU) Assay for Sodium/Iodide Symporter (NIS) Inhibition, Stoker and Laws Labs (AID 2283897);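 for AC50: active means loss of ATP signal versus DMSO meaning cytotoxicity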
# Outline: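 hNIS-HEK293T-EPA human kidney cells were exposed for 2 hours at room temperature to test chemicals (0.001–100uM, 0.5% final DMSO) in HEPES-buffered HBSS, pH 7.4. Viability was read as ATP content by luciferase bioluminescence, loss of signal versus DMSO.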
# [10] = biological target: human Thyroid hormone Receptor alpha (TRa), THRA (gene 7067) (UniProt P10827); experiment: ATG_hTRa_XSP2: Attagene TRANS-FACTORIAL Multi-Species (XSP2) HepG2 Assay for human Thyroid hormone Receptor alpha (TRa) (AID 2283838)
# Sequence of human Thyroid hormone Receptor alpha (TRa), THRA (gene 7067) (P10827 whole entry, looked up, the tested form may be a part): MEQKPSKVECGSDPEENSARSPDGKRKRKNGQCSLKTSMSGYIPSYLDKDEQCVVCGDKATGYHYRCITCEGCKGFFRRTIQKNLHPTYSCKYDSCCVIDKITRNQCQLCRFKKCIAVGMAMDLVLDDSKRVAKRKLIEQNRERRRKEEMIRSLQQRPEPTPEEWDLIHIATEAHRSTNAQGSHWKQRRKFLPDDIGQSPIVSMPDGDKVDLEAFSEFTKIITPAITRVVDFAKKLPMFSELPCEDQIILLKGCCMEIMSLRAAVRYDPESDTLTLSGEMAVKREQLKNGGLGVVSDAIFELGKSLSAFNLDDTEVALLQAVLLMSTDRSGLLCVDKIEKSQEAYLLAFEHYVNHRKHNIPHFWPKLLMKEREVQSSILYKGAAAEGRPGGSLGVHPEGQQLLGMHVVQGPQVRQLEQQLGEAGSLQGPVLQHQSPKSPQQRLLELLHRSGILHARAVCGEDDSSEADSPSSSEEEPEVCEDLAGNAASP
# Outline: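 HepG2 cells transiently transfected with multiplexed GAL4-UAS reporter units and exogenous NR-GAL4 chimeras; 24 h chemical exposure with 3 nM 6-alpha-fluorotestosterone and 1.5 nM norgestrel present. Reporter mRNA measured by RT-PCR, FAM labelling, HpaI digestion, capillary electrophoresis; gain-of-signal versus DMSO.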
smiles,measurement,setting,value
CO/C=C(/C(=O)OC)c1ccccc1Oc1cc(Oc2ccccc2C#N)ncn1,outcome,[1],inactive
COC(=O)c1ccccc1C(=O)OC,outcome,[2],inactive
same,outcome,[3],inactive
same,outcome,[4],inactive
same,outcome,[5],inactive
same,outcome,[6],inactive
same,outcome,[7],inactive
CC(C)(C)c1ccc(CSc2cnn(C(C)(C)C)c(=O)c2Cl)cc1,AC50,[8],0.0151 µM (active)
same,outcome,[1],inactive
same,outcome,[9],inactive
CCOP(=S)(OCC)SCn1c(=O)oc2cc(Cl)ccc21,outcome,[10],inactive
same,outcome,[8],inactive
same,AC50,[1],34.5 µM (active)
same,outcome,[9],inactive
C=CCC1=C(C)[C@@H](OC(=O)[C@@H]2[C@@H](C=C(C)C)C2(C)C)CC1=O,AC50,[1],50 µM (active)
same,outcome,[9],inactive
N#CC(CCc1ccc(Cl)cc1)(Cn1cncn1)c1ccccc1 (centres undefined),AC50,[1],76 µM (active)
same,AC50,[9],60.2 µM (active)
CCCN(CCC)c1c([N+](=O)[O-])cc(S(N)(=O)=O)cc1[N+](=O)[O-],outcome,[1],inactive
same,outcome,[9],inactive
CC1COC(Cn2cncn2)(c2ccc(Oc3ccc(Cl)cc3)cc2Cl)O1 (centres undefined),AC50,[1],11.5 µM (active)
same,AC50,[9],29 µM (active)
O=C(Nc1ccccc1)Nc1ccnc(Cl)c1,AC50,[1],50 µM (active)
same,AC50,[9],40.1 µM (active)
Fc1ccc(Oc2ccnc3cc(Cl)cc(Cl)c23)cc1,AC50,[1],31.1 µM (active)
same,outcome,[9],inactive
COc1nc(NC(C)C)nc(NC(C)C)n1,outcome,[1],inactive
same,outcome,[9],inactive
CCON=C(CC)C1=C(O)CC(c2c(C)cc(C)cc2C)CC1=O (centres undefined),outcome,[1],inactive
same,outcome,[9],inactive
CCCC1COC(Cn2cncn2)(c2ccc(Cl)cc2Cl)O1 (centres undefined),outcome,[10],inactive
same,outcome,[1],inactive
same,outcome,[9],inactive
C#CCOS(=O)OC1CCCCC1Oc1ccc(C(C)(C)C)cc1 (centres undefined),outcome,[8],inactive
same,outcome,[1],inactive
same,outcome,[9],inactive
OC(c1ccc(Cl)cc1)(c1cncnc1)c1ccccc1Cl (centres undefined),outcome,[1],inactive
same,outcome,[9],inactive
same,AC50,[2],36.7 µM (active)
same,AC50,[3],1.29 µM (active)
same,AC50,[4],31.1 µM (active)
same,AC50,[5],2.57 µM (active)
same,AC50,[6],0.203 µM (active)
same,AC50,[7],11.4 µM (active)
CCOC(=O)C(Cl)Cc1cc(-n2nc(C)n(C(F)F)c2=O)c(F)cc1Cl (centres undefined),outcome,[1],inactive
same,outcome,[9],inactive
N#Cc1cc(Br)c(O)c(Br)c1,outcome,[9],inactive
C=CC1(C)OC(=O)N(c2cc(Cl)cc(Cl)c2)C1=O (centres undefined),AC50,[10],100 µM (active)
same,outcome,[8],inactive
same,outcome,[1],inactive
same,outcome,[9],inactive
COC(=O)N(OC)c1ccccc1COc1ccn(-c2ccc(Cl)cc2)n1,AC50,[10],2.63 µM (active)
same,outcome,[8],inactive
same,outcome,[1],inactive
same,outcome,[9],inactive
CS/C(C)=N/OC(=O)N(C)SN(C)C(=O)O/N=C(\C)SC,outcome,[1],inactive
same,outcome,[9],inactive
CC(C)Oc1cc(-n2nc(C(C)(C)C)oc2=O)c(Cl)cc1Cl,outcome,[10],inactive
same,outcome,[8],inactive
same,outcome,[1],inactive
same,outcome,[9],inactive
CN(C)C(=S)SSC(=S)N(C)C,outcome,[1],inactive
same,outcome,[9],inactive
N#Cc1nn(-c2c(Cl)cc(C(F)(F)F)cc2Cl)c(N)c1S(=O)C(F)(F)F (centres undefined),AC50,[1],26.8 µM (active)
same,outcome,[9],inactive
C=CCC1=C(C)C(OC(=O)C2C(C=C(C)C)C2(C)C)CC1=O (centres undefined),AC50,[1],34 µM (active) and 50 µM (active)
same,outcome,[1],inactive
same,AC50,[9],1.04 µM (active) and 50 µM (active)
same,outcome,[9],inactive
CCCCNC(=O)OCC#CI,outcome,[10],inactive
same,AC50,[8],100 µM (active)
same,AC50,[1],9.77 µM (active)
same,outcome,[9],inactive
CCc1nn(C)c(C(=O)NCc2ccc(C(C)(C)C)cc2)c1Cl,AC50,[1],2.5 µM (active)
same,AC50,[9],9.92 µM (active)
COP(=S)(OC)Oc1nc(Cl)c(Cl)cc1Cl,outcome,[10],inactive
same,outcome,[8],inactive
same,outcome,[1],inactive
same,outcome,[9],inactive
CCCCOC(=O)c1ccccc1C(=O)OCCCC,outcome,[10],inactive
same,outcome,[8],inactive
same,outcome,[1],inactive
same,outcome,[9],inactive
same,outcome,[2],inactive
same,outcome,[3],inactive
same,outcome,[4],inactive
same,outcome,[5],inactive
same,outcome,[6],inactive
same,outcome,[7],inactive
COc1ccc(C(c2ccc(OC)cc2)C(Cl)(Cl)Cl)cc1,outcome,[10],inactive
same,outcome,[1],inactive
same,outcome,[9],inactive
CCOC(=O)CC(SP(=S)(OC)OC)C(=O)OCC (centres undefined),outcome,[1],inactive
same,outcome,[9],inactive
CON(C)C(=O)Nc1ccc(Cl)c(Cl)c1,outcome,[10],inactive
same,outcome,[8],inactive
same,outcome,[1],inactive
same,outcome,[9],inactive
Cc1ccc(-c2c(Cl)nc(C#N)n2S(=O)(=O)N(C)C)cc1,outcome,[1],inactive
same,outcome,[9],inactive
Oc1ccccc1-c1ccccc1,outcome,[1],inactive
same,outcome,[9],inactive
Cc1c(F)c(F)c(COC(=O)C2C(/C=C(\Cl)C(F)(F)F)C2(C)C)c(F)c1F (centres undefined),outcome,[1],inactive
same,outcome,[9],inactive
COC(=O)C(C)Oc1ccc(Oc2ccc(Cl)cc2Cl)cc1 (centres undefined),outcome,[1],inactive
same,outcome,[9],inactive
CCOc1cc(Oc2ccc(C(F)(F)F)cc2Cl)ccc1[N+](=O)[O-],AC50,[1],22.1 µM (active)
CCCCC(CC)COC(=O)c1ccccc1C(=O)OCC(CC)CCCC (centres undefined),outcome,[10],inactive
same,outcome,[2],inactive
same,outcome,[3],inactive
same,outcome,[4],inactive
same,outcome,[5],inactive
same,outcome,[6],inactive
same,outcome,[7],inactive
